“And” between values parts separate entries of the source, which are not always exact repeats. Equal entries are not always repeated. The source made the active and inactive calls.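 How the source made its calls, unless noted: active means compounds whose cell count with miR-34 switched on is under 0.7 times the count with it off; inactive means the rest.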
What was measured:
[1] = hESC survival regulators, cell-based (AID 493140; call rule not given here;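 further: cells exposed to compounds for four days before counting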); conditions: human embryonic stem cell survival screen; stronger effect = higher value
[2] = liver-stage malaria parasite growth inhibition, primary screen, cell-based, HepG2, luciferase luminescence, HepG2 viability (AID 624349; in the data active means parasite load remaining mostly below about 12%, no sharp cut-off; inactive means mostly above about 10%;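 further: 100% = mean of DMSO negative control wells on the same plate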); conditions: P. berghei liver stage in HepG2, luciferase luminescence, concentration not given here; parasite load remaining: stronger effect = lower value; viability: measured here: HepG2 viability without parasites
[3] = stimulators of nuclear beta-catenin in C2C12, primary screen, imaging, WNT3A-conditioned medium, mouse C2C12, NPC library (AID 1117326; in the data active means nuclear beta-catenin stimulation mostly above about 4.2%, no sharp cut-off; inactive means mostly below about 10%); conditions: stronger effect = higher value
[4] = stimulators of insulin release from INS-1E, primary screen, cell-based, 5 mM glucose, NPC library (AID 1117329;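 active means compound raises insulin release from rat beta cells at 5 mM glucose, no numeric limit stated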); conditions: rat INS-1E insulin secretion, at 10 µM, stronger effect = higher value
[5] = growth inhibition of GSK3B-pretreated HCT116 cells – cell-based, CellTiter-Glo, 0.2 to 20 µM (AID 1117336;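 active means compounds lowering colon cancer cell viability after pretreatment blocking the GSK3B kinase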); conditions: HCT116 viability after GSK3B inhibitor, at 20 µM, stronger effect = higher value
[6] = inhibition of endothelial tube formation, primary screen, imaging, VEGF stimulated, CD31 staining, tube area, NPC library (AID 1117340;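 active means compound that reduces growth-factor-driven endothelial tube area in a mixed cell culture, no cutoff stated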); conditions: VEGF-stimulated ADSC/ECFC co-culture, at 10 µM, stronger effect = higher value
[7] = glucagon-like peptide 1 release enhancers, primary assay, NCI-H716 cell line, NPC library (AID 1117341;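 active means compound raises GLP1 secretion from the human gut endocrine cells, with no numeric limit stated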); conditions: NCI-H716 cells, at 10 µM, stronger effect = higher value
[8] = HCT116 colon cancer cell growth inhibition, primary screen, CellTiter-Glo luminescence, NPC library (AID 1117342;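 active means compounds that lower survival of HCT116 colon cancer cells in the luminescence readout, no numeric limit stated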); conditions: at 20 µM (top of the series)
[9] = CellTiter-Glo luminescent readout of SW480 viability loss, NPC library primary (AID 1117343;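 active means compounds that lower viability of the colon cancer cells in the luminescence readout, with no numeric limit stated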); conditions: CellTiter-Glo luminescence; at 20 µM (top of the series) unless noted
[10] = decreased DLD-1 cellular survival, CellTiter-Glo luminescent readout, NPC compound collection, primary HTS (AID 1117346;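 active means compounds that lower survival of DLD-1 colon cancer cells in the luminescence readout, no cutoff given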); conditions: DLD-1 viability, CellTiter-Glo luminescence; at 20 µM (top of the series)
[11] = differential killing of epithelial or mesenchymal cells, primary screen, imaging, PC-3E GFP, TEM4-18 mCherry, co-culture (AID 1345086;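 active means compounds killing one labelled cell type while sparing the other, by normalised counts and ratio limits, not self-fluorescent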;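 on all read-outs here: cells exposed to compound for 72 h before imaging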;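 on red/green cell ratio (normalised): normalised mesenchymal count divided by normalised epithelial count so high means epithelial killing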); conditions: imaging cell counts, at 1 µM; for red/green cell ratio (normalised): actives lie on both sides, counts scaled to control wells, 1 = unselective
[12] = sensitizers of A549 cells to miR-34 induction, primary screen, imaging, A549 dox-inducible miR-34, nuclei and caspase counts (AID 1347080); conditions: A549 miR-34 inducible, Hoechst nuclei count, 48 h
[13] = survival rescue of mitochondrial mutant cells in low glucose, primary screen, MELAS cybrids, Rieske KO mouse fibroblasts, CellTiter-Glo (AID 1508586;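 active means mean z-score across replicates of 1.96 or higher in either the MELAS or the Rieske mutant cell line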;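 further: z relative to plate mean and SD of compound and empty wells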)
[14] = biological target: NAD(+) hydrolase SARM1 (Homo sapiens) (UniProt Q6SZW1); experiment: SARM1 TIR NADase inhibitors, cell lysate, NAD-Glo luminescence (AID 1508614;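 active means compound whose remaining NAD level is above about 45 nM, limit read from the data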); conditions: SAM-TIR HEK293T lysate NADase, at 1 µM, stronger effect = higher value
[15] = measured here: epithelial PC-3E GFP cell survival
[16] = measured here: mesenchymal TEM4-18 mCherry cell survival
[17] = stronger effect = lower value, cell number ratio, induced over uninduced
[18] = measured here: relative caspase fold change +Dox/-Dox
[19] = measured here: total cells with miR-34 induction, stronger effect = lower value
[20] = measured here: total cells without miR-34 induction
[21] = MELAS cybrid survival, CellTiter-Glo 48 h, stronger effect = higher value
[22] = Rieske KO mouse fibroblast survival, CellTiter-Glo 72 h

NAD(+) hydrolase SARM1 (Homo sapiens), sequence (Q6SZW1 whole entry, looked up): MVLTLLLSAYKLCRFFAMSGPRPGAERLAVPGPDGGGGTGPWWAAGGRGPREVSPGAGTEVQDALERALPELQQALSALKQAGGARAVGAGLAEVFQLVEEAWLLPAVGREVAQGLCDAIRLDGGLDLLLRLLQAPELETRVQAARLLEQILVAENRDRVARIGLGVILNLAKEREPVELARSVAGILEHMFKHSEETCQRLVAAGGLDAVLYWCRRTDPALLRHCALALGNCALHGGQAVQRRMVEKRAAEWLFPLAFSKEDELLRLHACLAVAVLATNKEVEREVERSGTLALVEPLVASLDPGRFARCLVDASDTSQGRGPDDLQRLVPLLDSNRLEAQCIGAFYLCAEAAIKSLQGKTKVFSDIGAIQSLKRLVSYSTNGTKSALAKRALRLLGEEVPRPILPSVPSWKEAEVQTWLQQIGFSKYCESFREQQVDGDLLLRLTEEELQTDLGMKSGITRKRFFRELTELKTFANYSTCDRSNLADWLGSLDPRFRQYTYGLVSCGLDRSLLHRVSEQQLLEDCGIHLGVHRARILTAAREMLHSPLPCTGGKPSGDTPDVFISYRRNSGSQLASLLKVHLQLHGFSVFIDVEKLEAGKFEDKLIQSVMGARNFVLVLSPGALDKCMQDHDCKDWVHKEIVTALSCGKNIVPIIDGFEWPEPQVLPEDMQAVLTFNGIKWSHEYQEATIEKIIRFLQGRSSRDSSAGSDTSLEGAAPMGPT

C[C@@H](O)[C@H]1C(=O)N2C(C(=O)O)=C(SCCN=CN)C[C@H]12
survival [1]: 8.25 (inactive) | parasite load remaining [2]: 97.9% (inactive) and 82.7% (inactive) and 21.5% (inactive) | viability [2]: 121% and 75.9% and 75.5% | nuclear beta-catenin stimulation ([3]; at 10 µM): 0.4% (inactive) | nuclear beta-catenin stimulation ([3]; stimulation, at 2 µM): 4% | insulin secretion stimulation [4]: -0.5% (inactive) | viability decrease [5]: 6.7% (inactive) | tube area decrease [6]: 8.2% (inactive) | GLP1 secretion stimulation [7]: -1.8% (inactive) | inhibition of viability [8]: 1.15% (inactive) | viability decrease (inhibition) [9]: -18.3% (inactive) | viability decrease (inhibition) [10]: 2% (inactive) | red/green cell ratio (normalised) [11]: 0.95 (inactive) | normalised cell number [11, 15]: 1.17 | normalised cell number [11, 16]: 1.11 | fold change [12, 17]: 1.02 (inactive) and 0.837 (inactive) and 0.836 (inactive) | fold change [12, 18]: 2.4 and 1.6 and 1.5 | cell count [12, 19]: 10800 and 9100 and 8570 | cell count [12, 20]: 10500 and 10900 and 10300 | z-score [13, 21]: 0.502 (inactive) and 0.0491 (inactive) | z-score [13, 22]: -0.015 and -0.95 | remaining NAD [14]: 10 nM (inactive)

CC1CC(OC(=O)c2ccccc2O)CC(C)(C)C1 (stereo not given)
survival [1]: 6 (inactive) | parasite load remaining [2]: 86.4% (inactive) and 63% (inactive) | viability [2]: 75.8% and 101% | nuclear beta-catenin stimulation ([3]; at 10 µM): 1.8% (inactive) | nuclear beta-catenin stimulation ([3]; stimulation, at 2 µM): -0.1% | insulin secretion stimulation [4]: 0% (inactive) | viability decrease [5]: -63.6% (inactive) | tube area decrease [6]: 4.9% (inactive) | GLP1 secretion stimulation [7]: -7.6% (inactive) | inhibition of viability [8]: 9.33% (inactive) | viability decrease (inhibition) [9]: 6% (inactive) | viability decrease (inhibition) [10]: -0.4% (inactive) | red/green cell ratio (normalised) [11]: 1.12 (inactive) | normalised cell number [11, 15]: 1.37 | normalised cell number [11, 16]: 1.53 | fold change [12, 17]: 0.96 (inactive) and 0.853 (inactive) | fold change [12, 18]: 0.489 and 3.24 | cell count [12, 19]: 9060 and 10300 | cell count [12, 20]: 9440 and 12000 | z-score [13, 21]: -0.66 (inactive) | z-score [13, 22]: -0.623 | remaining NAD [14]: 10 nM (inactive)

O=S(=O)(O)NC1CCCCC1
nuclear beta-catenin stimulation ([3]; at 10 µM): 0.2% (inactive) | nuclear beta-catenin stimulation ([3]; stimulation, at 2 µM): 0.3% | insulin secretion stimulation [4]: -1.6% (inactive) | viability decrease [5]: -5.65% (inactive) | tube area decrease [6]: -18.4% (inactive) | GLP1 secretion stimulation [7]: -0.8% (inactive) | inhibition of viability [8]: -5.4% (inactive) | viability decrease (inhibition) [9]: 8.9% (inactive) | viability decrease (inhibition) [10]: 1.3% (inactive) | red/green cell ratio (normalised) [11]: 0.89 (inactive) | normalised cell number [11, 15]: 0.95 | normalised cell number [11, 16]: 0.84 | fold change [12, 17]: 0.883 (inactive) and 0.898 (inactive) | fold change [12, 18]: 0.921 and 0.472 | cell count [12, 19]: 8650 and 7930 | cell count [12, 20]: 9790 and 8830 | z-score [13, 21]: -0.205 (inactive) | z-score [13, 22]: -0.173 | remaining NAD [14]: 10 nM (inactive)

CC(=O)CC(c1ccc([N+](=O)[O-])cc1)c1c(O)c2ccccc2oc1=O (stereo not given)
survival [1]: 21.3 (inactive) | parasite load remaining [2]: 45.5% (inactive) and 55% (inactive) | viability [2]: 108% and 91.9% | nuclear beta-catenin stimulation ([3]; at 10 µM): -1.1% (inactive) | nuclear beta-catenin stimulation ([3]; stimulation, at 2 µM): -1.3% | insulin secretion stimulation [4]: 0.6% (inactive) | viability decrease [5]: -2.5% (inactive) | tube area decrease [6]: -40.9% (inactive) | GLP1 secretion stimulation [7]: -5.1% (inactive) | inhibition of viability [8]: 4.3% (inactive) | viability decrease (inhibition) [9]: 21.6% (inactive) | viability decrease (inhibition) [10]: 4.6% (inactive) | red/green cell ratio (normalised) [11]: 0.82 (inactive) | normalised cell number [11, 15]: 1.28 | normalised cell number [11, 16]: 1.05 | fold change [12, 17]: 0.921 (inactive) | fold change [12, 18]: 1.68 | cell count [12, 19]: 7660 | cell count [12, 20]: 8320 | z-score [13, 21]: 0.273 (inactive) | z-score [13, 22]: 0.192 | remaining NAD [14]: 10 nM (inactive)

O=C(Oc1ccccc1C(=O)O)c1ccccc1O
parasite load remaining [2]: 63.4% (inactive) | viability [2]: 139% | nuclear beta-catenin stimulation ([3]; at 10 µM): 0.1% (inactive) | nuclear beta-catenin stimulation ([3]; stimulation, at 2 µM): 0.1% | insulin secretion stimulation [4]: -0.5% (inactive) | viability decrease [5]: 13.4% (inactive) | tube area decrease [6]: 3.9% (inactive) | GLP1 secretion stimulation [7]: -0.4% (inactive) | inhibition of viability [8]: 0.8% (inactive) | viability decrease (inhibition) [9]: 16.6% (inactive) | viability decrease (inhibition) [10]: 24.3% (inactive) | red/green cell ratio (normalised) [11]: 1.15 (inactive) | normalised cell number [11, 15]: 1.17 | normalised cell number [11, 16]: 1.35 | fold change [12, 17]: 0.931 (inactive) and 0.896 (inactive) | fold change [12, 18]: 1.03 and 3.07 | cell count [12, 19]: 8500 and 11000 | cell count [12, 20]: 9120 and 12300 | z-score [13, 21]: -0.0904 (inactive) | z-score [13, 22]: -0.293 | remaining NAD [14]: 10 nM (inactive)

Cc1ncc(CO)c(CO)c1O
survival [1]: 7.67 (inactive) | parasite load remaining [2]: 121% (inactive) and 68.6% (inactive) and 52.2% (inactive) | viability [2]: 108% and 75.6% and 94.6% | nuclear beta-catenin stimulation ([3]; at 10 µM): 0.1% (inactive) | nuclear beta-catenin stimulation ([3]; stimulation, at 2 µM): 0.9% | insulin secretion stimulation [4]: -1.8% (inactive) | viability decrease [5]: 4.5% (inactive) | tube area decrease [6]: -14.1% (inactive) | GLP1 secretion stimulation [7]: 3.1% (inactive) | inhibition of viability [8]: -18.3% (inactive) | viability decrease (inhibition) [9]: 23.7% (inactive) | viability decrease (inhibition) [10]: 3.95% (inactive) | red/green cell ratio (normalised) [11]: 0.91 (inactive) | normalised cell number [11, 15]: 1.07 | normalised cell number [11, 16]: 0.97 | fold change [12, 17]: 0.859 (inactive) and 0.971 (inactive) and 0.904 (inactive) | fold change [12, 18]: 1.28 and 0.606 and 6.28 | cell count [12, 19]: 9040 and 7900 and 12400 | cell count [12, 20]: 10500 and 8140 and 13700 | z-score [13, 21]: -0.22 (inactive) and 0.248 (inactive) | z-score [13, 22]: -0.0864 and 0.109 | remaining NAD [14]: 10 nM (inactive)

CC(=O)Oc1cc(C(C)C)c(OCCN(C)C)cc1C
survival [1]: 24.8 (inactive) | parasite load remaining [2]: 26.2% (inactive) and 99.2% (inactive) | viability [2]: 48.6% and 93% | nuclear beta-catenin stimulation ([3]; at 10 µM): -2.5% (inactive) | nuclear beta-catenin stimulation ([3]; stimulation, at 2 µM): -1% | insulin secretion stimulation [4]: 5.5% (inactive) | viability decrease [5]: 19.7% (inactive) | tube area decrease [6]: -2.1% (inactive) | GLP1 secretion stimulation [7]: 2.8% (inactive) | inhibition of viability [8]: 2.17% (inactive) | viability decrease (inhibition) [9]: 20.7% (inactive) | viability decrease (inhibition) [10]: -14.3% (inactive) | red/green cell ratio (normalised) [11]: 1.11 (inactive) | normalised cell number [11, 15]: 0.81 | normalised cell number [11, 16]: 0.9 | fold change [12, 17]: 1.09 (inactive) and 0.875 (inactive) | fold change [12, 18]: 0.909 and 1.24 | cell count [12, 19]: 11300 and 8650 | cell count [12, 20]: 10400 and 9890 | z-score [13, 21]: 0.238 (inactive) | z-score [13, 22]: -0.428 | remaining NAD [14]: 10 nM (inactive)
